High-throughput results (PubChem)
Many of the other results were omitted from the sample, so hits are more common in it than they were.
IDE exosite FP: exo-site inhibitors of human IDE, primary screen, biochemical, fluorescence anisotropy, probe displacement; Insulin-degrading enzyme (Homo sapiens), P14735; purified IDE, FL-6b probe fluorescence polarization; active compounds read low; z-score at 20 µM; 17,000 tested, 6.3% active; AID 1259349, 2017;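 active means z-score of -3 or lower, meaning strong loss of probe binding signal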;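 further: His-tagged human IDE residues 42-1019 made in E. coli with 30 nM FL-6b probe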
The depositor's hits bear a star.

SMILES	IDE exosite FP
O=C(Nc1cc(F)ccc1F)N1CC(=O)N2[C@H](C1)[C@@H](c1ccc(-c3cccnc3)cc1)[C@@H]2CO	-8.22*
Cc1ccccc1S(=O)(=O)N1CCCCN2[C@H](CO)[C@@H](c3ccc(-c4cccnc4)cc3)[C@@H]2C1	-11.6*
O=C(NC1CCCC1)N1CC(=O)N2[C@H](CO)[C@@H](c3ccc(-c4ccc(F)cc4)cc3)[C@H]2C1	2.42
C/C=C/c1ccc([C@H]2[C@@H](CNC(=O)CC)N(C(=O)CC)[C@H]2CO)cc1	2.67
N#C[C@H]1[C@@H](c2ccc(C#Cc3ccccc3F)cc2)[C@@H](CO)N1C(=O)C1CCOCC1	-3.66*
CC(C)CC#Cc1ccc([C@H]2[C@H](CO)N3C(=O)CN(C(=O)NC4CCCCC4)C[C@@H]23)cc1	0.265
O=C(Nc1cccc(F)c1)N1CC(=O)N2[C@H](CO)[C@H](c3ccc(Br)cc3)[C@H]2C1	-0.32
COCC(=O)N1CC(=O)N2[C@H](C1)[C@@H](c1ccc(C#CC(C)C)cc1)[C@@H]2CO	1.89
COCC(=O)N1CCCCN2[C@H](C1)[C@@H](c1ccc(C#Cc3ccccc3)cc1)[C@@H]2CO	-5.91*
CCC(=O)N1CCCCN2[C@H](CO)[C@@H](c3ccc(C#Cc4ccccc4F)cc3)[C@H]2C1	1.77
OC[C@H]1[C@@H](c2ccc(-c3cccc(F)c3)cc2)[C@@H]2CN(Cc3cncnc3)CCCCN12	0.0138
CCC(=O)N1CCCCN2[C@@H](CO)[C@H](c3ccc(C#Cc4ccccc4F)cc3)[C@@H]2C1	-3.92*
C[C@@H]1CN([C@@H](C)CO)C(=O)c2cccc(N(C)C)c2O[C@H]1CN(C)C(=O)Nc1ccc(F)cc1	0.553
COc1cccc(-c2ccc([C@@H]3[C@@H](CO)N4C(=O)CN(C(=O)C5CC5)C[C@@H]34)cc2)c1	-14.8*
OC[C@@H]1[C@@H](c2ccc(C#Cc3ccccc3)cc2)[C@H]2CN(CC3CCOCC3)CCCCN12	1.5
C/C=C/c1cccc(-c2nc(C(=O)NC3Cc4ccccc4C3)cc3c2[C@H](CCO)N(C(C)=O)C3)c1	1.02
OC[C@H]1[C@H](c2ccc(-c3ccc(F)cc3)cc2)[C@H]2CN(Cc3cccnc3)CCCCN21	1.38
Cc1ccccc1S(=O)(=O)N1CCCCN2[C@H](CO)[C@@H](c3ccc(C#CCN(C)C)cc3)[C@H]2C1	-0.0513
Cc1cccc(-c2ccc(C3[C@@H]4CNC[C@H]3N4)cc2)c1 (stereo partly drawn)	0.37
COc1ccc(-c2ccc([C@@H]3[C@H]4CN(C(=O)c5cccnc5)CC(=O)N4[C@H]3CO)cc2)cc1	1.66
COc1ccccc1CN1C[C@@H](C)[C@H](OC)CN(C)C(=O)c2cc(NC(=O)Nc3ccccc3OC)ccc2OC[C@H]1C	0.901
COc1ccc2c3c([nH]c2c1)[C@@H](CO)N(Cc1ccccc1)CC31CN(C(=O)Nc2cccc(F)c2)C1	-0.624
CCS(=O)(=O)N(C)C[C@@H]1N[C@H](CO)[C@@H]1c1ccc(-c2ccccc2F)cc1	-0.262
CCCNC(=O)N1[C@H](CO)[C@H](c2ccccc2-c2ccccc2F)[C@@H]1C#N	-1.93
O=C(CC1CC1)N1CC(=O)N2[C@@H](CO)[C@H](c3ccc(C#Cc4ccc(F)cc4)cc3)[C@@H]2C1	-0.633
SMILES	IDE exosite FP
COCCNC(=O)C[C@@H]1CC[C@@H]2[C@H](COC[C@H](O)CN2Cc2ccc(Cl)c(Cl)c2)O1	1.1
O=C(CN1CCOCC1)N[C@H]1CC[C@@H](CCn2cc(C3CC3)nn2)O[C@@H]1CO	1.39
C[C@H](CO)N1C[C@H](C)[C@H](CN(C)S(=O)(=O)c2ccccc2F)Oc2ncc(/C=C/c3ccccc3)cc2C1=O	-1.73
O=C(c1ccc2c(c1)OCO2)N1C[C@@H]2N[C@H](C1)C2c1ccc(-c2ccccc2F)cc1 (stereo partly drawn)	-2.76
Cc1cccc(S(=O)(=O)N2C[C@@H]3N[C@H](C2)C3c2ccc(-c3cncnc3)cc2)c1 (stereo partly drawn)	0.0923
OC[C@@H]1[C@H](c2ccc(-c3ccccc3F)cc2)[C@H]2CN(Cc3cncnc3)CCCCN12	-1.71
CC(=O)N1CCCCN2[C@H](CO)[C@H](c3ccc(-c4cccc(C)c4)cc3)[C@H]2C1	-11.7*
Cc1noc(C)c1NC(=O)N[C@H]1C=C[C@@H](CC(=O)Nc2ccc(-c3ccccc3)cc2)O[C@@H]1CO	-0.675
O=C(C[C@@H]1C[C@@H]2c3cc(NC(=O)C4CCOCC4)ccc3O[C@@H]2[C@H](CO)O1)NCc1cccnc1	-0.844
COc1cccc(-c2ccc([C@@H]3[C@@H](CO)N4CCCCN(C(=O)c5ccc6c(c5)OCO6)C[C@@H]34)cc2)c1	0.952
CN(C)CC#Cc1ccc([C@H]2[C@@H](CO)N3CCCCN(C(=O)NC4CCCC4)C[C@H]23)cc1	3.04
CCCNC(=O)N1[C@H](C#N)[C@H](c2ccccc2)[C@@H]1CO	0.815
CN(C)CC(=O)N1CCCCN2[C@@H](CO)[C@@H](c3ccc(/C=C/c4ccccc4)cc3)[C@@H]2C1	-11.7*
COc1ccc2c3c([nH]c2c1)[C@@H](CO)N(CC1CC1)CC31CN(Cc2cc(F)ccc2F)C1	-0.0808
C[C@@H]1CN([C@H](C)CO)C(=O)Cc2cc(NC(=O)Nc3ccc(F)cc3)ccc2O[C@@H]1CN(C)S(C)(=O)=O	0.804
COCC(=O)N1CCCCN2[C@@H](CO)[C@H](c3ccc(-c4cccc(C)c4)cc3)[C@@H]2C1	-3.13*
COc1ccc(C#Cc2ccc([C@H]3[C@H]4CN(S(=O)(=O)c5ccccc5)CCCCN4[C@H]3CO)cc2)cc1	2.99
CCS(=O)(=O)N1CC2(C1)CN(S(=O)(=O)c1cccc(OC)c1)[C@@H](CO)c1[nH]c3cc(OC)ccc3c12	0.758
OC[C@@H]1[C@H](c2ccc(Br)cc2)[C@H]2CN(Cc3ccccn3)CCCCN12	0.723
CC(C)NC(=O)N1CCCCN2[C@H](C1)[C@H](c1ccc(C#Cc3ccccc3F)cc1)[C@@H]2CO	-9.59*
CN1C(=O)c2cc(NC(=O)Nc3ccccc3Cl)ccc2OC[C@@H]2O[C@H](CC(=O)NCCCN3CCOCC3)CC[C@H]21	-1.54
N#C[C@H]1[C@@H](c2ccccc2)[C@H](CO)N1C(=O)c1cccnc1	3.62
C[C@@H]1CN([C@@H](C)CO)C(=O)c2cc(/C=C/c3ccccc3)cnc2O[C@H]1CN(C)S(=O)(=O)c1ccccc1F	-3.39*
O=C(Nc1ccccc1F)N1CCCCN2[C@H](C1)[C@H](c1ccc(C#Cc3cccnc3)cc1)[C@@H]2CO	1.98
CN1C(=O)c2cc(NC(=O)c3cccc(F)c3)ccc2OC[C@H]2O[C@@H](CC(=O)NCC3CCCCC3)CC[C@@H]21	-1.3
COc1ccc(-c2ccc([C@@H]3[C@@H](CO)N4C(=O)CN(C(=O)C5CCCC5)C[C@@H]34)cc2)cc1	-0.907
COCC#Cc1ccc([C@@H]2[C@H](CO)N3CCCCN(C(=O)NC4CCCC4)C[C@@H]23)cc1	-1.09
CCc1cnc(N2[C@@H](C#N)[C@H](c3ccc(C#CC(C)C)cc3)[C@@H]2CO)s1	6.01
O=C(Nc1ccc(F)cc1)N1CCCCN2[C@@H](CO)[C@@H](c3ccc(-c4cccc(F)c4)cc3)[C@@H]2C1	-0.456
COc1cccc(-c2ccc([C@H]3[C@H]4CN(C(=O)c5ccc6c(c5)OCO6)CCCCN4[C@H]3CO)cc2)c1	1.32
